Bioassay records deposited in PubChem BioAssay by several laboratories.
An excerpt weighted towards active compounds, which were near 4.6% of everything screened.
HIF-2a block – blocks HIF-2a reporter activity; 786-0 RCC cells HIF-2a reporter, luciferase luminescence, overnight; inhibition, % at 18.8 µM; hit rate 0.72% among 360,000; AID 624352;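 active means inhibition of the luminescence signal of 40% or more relative to plate controls, in a single-dose primary screen at 18.75 µM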
KKLEB cytotox – CF airway cell cytotoxicity counter-screen; activity change (cytotoxicity), % at 5 µM; KKLEB CF airway cells viability, ATPlite luminescence, overnight; active compounds read low; cells stimulated with P. aeruginosa culture filtrate; hit rate 0.36% among 360,000;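 active means corrected activity change at or below -50% at 5 µM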
CF NFkB inh – inhibitors of cystic fibrosis induced NF-kB; KKLEB NF-kB-GFP reporter, PAF-induced, GFP fluorescence overnight; inhibition, % at 5 µM; hit rate 0.86% among 360,000; AID 588850;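 active means at least 50% inhibition at 5 µM, scaled per plate between neutral and stimulator controls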;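 further: PAF is a Pseudomonas aeruginosa culture filtrate used as stimulus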
ABHD5 PLIN5 PPI – inhibitors of human ABHD5-perilipin-5 interaction; Q00G26+Q8WTS1; AID 602281; Split G. princeps luciferase complementation, luminescence, 4 h; hit rate 0.78% among 360,000; inhibition, % at 4 µM;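 active means inhibition above the mean inhibition across every tested compound plus 3 SD, cut at about 22% in these data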
Mdm2-MdmX inh – human Mdm2/MdmX binding inhibition. SaOS-2 split-luciferase Mdm2/MdmX complementation, luminescence. inhibition, % at 8 µM. hit rate 3% among 330,000;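 active means inhibition of at least 50% at 8 µM in the primary screen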
Target sequence (O15151 whole entry, looked up): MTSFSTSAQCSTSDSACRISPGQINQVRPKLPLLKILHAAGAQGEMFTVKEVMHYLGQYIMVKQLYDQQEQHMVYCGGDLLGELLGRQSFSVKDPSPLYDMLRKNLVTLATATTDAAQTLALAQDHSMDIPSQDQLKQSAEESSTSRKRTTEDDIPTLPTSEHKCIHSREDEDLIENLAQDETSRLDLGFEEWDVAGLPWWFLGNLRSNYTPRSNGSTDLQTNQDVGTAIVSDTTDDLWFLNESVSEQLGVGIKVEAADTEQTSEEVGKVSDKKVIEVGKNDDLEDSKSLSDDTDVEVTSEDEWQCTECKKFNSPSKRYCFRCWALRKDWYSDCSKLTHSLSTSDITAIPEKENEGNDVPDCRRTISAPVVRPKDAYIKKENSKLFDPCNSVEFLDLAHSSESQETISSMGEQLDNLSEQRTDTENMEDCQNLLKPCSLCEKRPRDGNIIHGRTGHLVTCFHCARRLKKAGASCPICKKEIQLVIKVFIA
Target sequence (Q00987 whole entry, looked up): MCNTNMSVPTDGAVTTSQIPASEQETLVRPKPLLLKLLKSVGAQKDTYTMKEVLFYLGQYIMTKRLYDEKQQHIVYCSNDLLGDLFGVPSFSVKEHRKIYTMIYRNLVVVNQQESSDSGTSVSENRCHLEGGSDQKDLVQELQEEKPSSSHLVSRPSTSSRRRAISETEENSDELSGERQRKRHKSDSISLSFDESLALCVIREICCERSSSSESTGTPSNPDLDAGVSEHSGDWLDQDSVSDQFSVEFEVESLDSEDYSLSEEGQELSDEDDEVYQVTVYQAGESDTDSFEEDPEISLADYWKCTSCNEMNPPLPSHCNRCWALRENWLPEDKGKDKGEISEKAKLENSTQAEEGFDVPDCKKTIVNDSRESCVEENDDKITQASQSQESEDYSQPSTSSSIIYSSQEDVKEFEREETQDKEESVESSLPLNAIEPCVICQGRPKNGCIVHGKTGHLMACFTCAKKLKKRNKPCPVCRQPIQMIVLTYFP
Peg3 promoter – reduces Peg3 promoter-driven luciferase expression in HeLa; HeLa PEG-Prom luciferase reporter, luminescence, overnight; inhibition, % at 20 µM; hit rate 1.7% among 360,000;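 active means inhibition of at least 50% at 20 µM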
Mdm2-MdmX conf – human Mdm2/MdmX binding inhibition, confirmed. shares compounds with Mdm2-MdmX inh. luminescent assay. inhibition, % at 8 µM. hit rate 55% among 10,000. AID 489028; in the data active means inhibition above about 40%
Full FLuc ctr – inhibits full-length luciferase, flagging false Mdm2/MdmX hits | shares compounds with Mdm2-MdmX inh | SaOS-2 full-length luciferase counterscreen, luminescence | inhibition, % at 8 µM | hit rate 77% among 6,200 | AID 504607;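 active means mean inhibition at 8 µM reaching about 37%, which flags the compound as non-specific, limit read from the data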;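 further: p53-null SaOS-2 cells with luciferase driven by a doxycycline-inducible promoter; compound on cells about two nights before reading with doxycycline added after day one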
A number is an active result; – = inactive; · = no result given.

SMILES | HIF-2a block | KKLEB cytotox | CF NFkB inh | ABHD5 PLIN5 PPI | Mdm2-MdmX inh | Peg3 promoter | Mdm2-MdmX conf | Full FLuc ctr
Cc1csc(NC(=O)COc2ccc3c(C)cc(=O)oc3c2)n1 | – | – | – | – | 67 | – | – | ·
O=C1CC(c2ccccc2Br)c2cc3c(cc2N1)CCC3 (configuration not stated) | · | · | · | · | 58 | · | 62 | 56
Cc1ccc(Nc2nc(-c3cccnc3)nc3ccccc23)cc1 | – | – | – | – | 63 | – | 57 | 57
CC(C)c1ccc(OCC(=O)N2CCN(C(=O)c3ccco3)CC2)cc1 | – | – | – | – | – | – | · | ·
O=C(N/N=C/c1cc(Br)c(Br)s1)c1ccncc1 | – | – | – | – | 51 | – | – | ·
COC(=O)C1=C(C)N(Cc2ccccc2)C(=NCc2ccccc2)N[C@H]1c1cccc(C(F)(F)F)c1 | – | – | – | – | 98 | 99 | – | ·
COc1ccc(N(C(=O)c2ccncc2)S(=O)(=O)c2ccc3c4c(cccc24)C(=O)N3C)cc1 | – | – | – | – | – | – | · | ·
COc1ccc(NS(=O)(=O)c2cc(C)ccc2NC(=O)c2cc(C)oc2C)cc1 | – | – | – | – | 64 | – | 58 | 126
CC(C#N)Sc1nnc(-c2ccccc2F)n1C1CC1 (configuration not stated) | – | – | – | – | – | – | · | ·
CCCS(=O)(=O)NC(=O)C1(C)CCN(C(=O)c2ccccc2F)C1 (configuration not stated) | – | – | – | – | · | – | · | ·
COc1ccc(/C=N/Nc2cc(C)nc3ccccc23)cc1 | – | – | – | – | 98 | 103 | 57 | 46
CC(C)C[C@@H](CO)N(Cc1ccccc1)S(=O)(=O)N(Cc1ccccc1)[C@H](CO)CC(C)C | – | – | – | – | 81.3 | 83.0 | – | ·
CCOc1ncccc1C(=O)Nc1ccc(C(=O)Nc2ccc(OC)cc2)cc1 | – | – | – | – | 71.9 | – | – | ·
Cc1ccc(C)c(N2CCN(C(=O)c3cc4c(C)nc5ccccc5c4o3)CC2)c1 | – | – | – | – | – | – | · | ·
Cc1cn([C@H]2C[C@H](O)[C@@H](CNCc3ccccc3OCCCN3CCOCC3)O2)c(=O)[nH]c1=O | – | – | – | – | · | – | · | ·
Cc1ccc(N2CCN(S(=O)(=O)c3ccc4c(c3)n(C)c(=O)c(=O)n4C)CC2C)cc1 (configuration not stated) | – | – | – | – | – | – | · | ·
CN(C)C(=O)C(CCN1CCC(O)(c2ccc(Cl)cc2)CC1)(c1ccccc1)c1ccccc1 | – | – | – | – | 67 | – | – | 85
Cc1ccc2nc(NC(=O)CSc3nc(=O)n(CCN(C)C)c4c3CCCC4)sc2c1 | – | – | – | – | 65 | – | 49 | 71
Cc1ccc(C(c2nnnn2C(C)(C)C)N(Cc2ccco2)Cc2cccs2)cc1 (configuration not stated) | – | – | – | – | – | – | · | ·
CCCn1nnc(NC(=S)NC(=O)c2ccccc2OC)n1 | – | – | – | – | – | – | · | ·
CCOCCCNC(=O)/C(C#N)=C/c1cc(OC)c(O)c([N+](=O)[O-])c1 | – | – | – | – | – | – | · | ·
CC(=O)c1ccc(N2C(=O)CC(N3CCN(S(=O)(=O)c4ccc(C)c(C)c4)CC3)C2=O)cc1 (configuration not stated) | – | – | – | – | – | – | · | ·
CCN1CCN(c2ccc(NC(=O)CCc3c(C)nc4c(-c5ccc(F)cc5)c(C)nn4c3C)cc2)CC1 | – | – | – | – | 55.2 | – | – | ·
CCOc1ccccc1NS(=O)(=O)c1ccc(-c2cnc(C3CC3)o2)cc1 | – | – | – | – | 73 | – | 56 | 117
COc1ccc(CNC(=O)Cn2cnc3c(NCc4ccccc4)ncnc32)cc1 | – | – | – | – | 61 | – | – | ·
SMILES | HIF-2a block | KKLEB cytotox | CF NFkB inh | ABHD5 PLIN5 PPI | Mdm2-MdmX inh | Peg3 promoter | Mdm2-MdmX conf | Full FLuc ctr
COc1cc(C(=O)NC(=S)N(CCc2ccccc2)CCc2ccccc2)cc(OC)c1OC | – | – | – | – | 51.8 | – | 52.5 | 50.0
CCOc1ccc(/C=C/C(=O)c2c(O)cc(C)oc2=O)cc1 | – | – | – | – | – | – | · | ·
Cc1ccc(C)c(Nc2nc3c(S(=O)(=O)c4ccccc4)nnn3c3ccccc23)c1 | – | – | – | – | – | – | · | ·
COc1cc(/C=C(/C#N)c2nc3ccccc3[nH]2)ccc1Oc1ncccc1[N+](=O)[O-] | – | – | – | – | 67.9 | – | – | ·
CC1CCC(C(C)C)C(OC(=O)COC(=O)c2ccc(N)cc2)C1 (configuration not stated) | – | – | – | – | – | – | · | ·
Cc1cccc(NC(=O)CSc2cccc3cccnc23)c1C | – | – | – | – | – | – | · | ·
Cc1nc2ccccc2n1/N=C/c1ccc([N+](=O)[O-])s1 | – | – | – | – | – | – | · | ·
CN(C(=O)CSc1nnc(CN2CCCC2)n1Cc1ccccc1)c1ccccc1 | – | – | – | – | – | – | · | ·
O=C(Nc1ccc(F)cc1)C(c1ccncc1)N1CCN(c2cccc(C(F)(F)F)n2)CC1 (configuration not stated) | – | · | · | – | · | · | · | ·
CCN1C(=O)c2cccc3c(S(=O)(=O)N4CCC(C)CC4)ccc1c23 | – | – | – | – | 83 | – | 42 | 83
CCOC(=O)c1c(-c2ccc(F)cc2)csc1NC(=O)c1c(-c2ccccc2)noc1C | – | – | – | – | 84.7 | – | 50.0 | 48.2
COCCNC(=O)c1ccc(N2CCCCC2)c(NS(=O)(=O)c2ccc(C)cc2)c1 | – | – | – | – | – | – | · | ·
COC(=O)c1ccc2c(=O)[nH]c(COC(=O)CCC(=O)c3ccc(Cl)cc3)nc2c1 | – | – | – | – | – | – | · | ·
O=C(CN(C(=O)c1ccc(Cl)cc1)C1CCCCC1)Nc1ccc(Cl)c([N+](=O)[O-])c1 | – | – | – | – | 65 | – | 43 | 72
CC(/C=N/NC(=O)c1cccc([N+](=O)[O-])c1)=C\c1ccccc1 | – | – | – | – | 74.1 | – | – | ·
COC(=O)[C@@]12CCCCN1[C@H](c1ccc(-c3ccc(Cl)c(Cl)c3)c(OC)c1)[C@H]1C(=O)N(C)C(=O)[C@H]12 | – | – | – | – | 65 | – | 42 | 44
COc1ccc2[nH]c(C(=O)N/N=C/c3ccc(O)cc3O)cc2c1 | – | – | – | – | 71.0 | – | 83.3 | –
N#C/C(=C\C=C\c1ccccc1[N+](=O)[O-])c1nc(-c2ccc3c(c2)OCO3)cs1 | – | -54 | – | – | 63 | – | – | ·
Cc1nc2c3ccccc3n(CCN3CCCCC3)c2s1 | · | · | · | · | – | · | · | ·
CCC(=O)N1CCN(c2ccc(Cl)cc2NC(=O)c2cccc([N+](=O)[O-])c2)CC1 | – | – | – | – | 54.9 | – | – | ·
CSc1ncnc2c1ncn2CCCN1CCN(Cc2c(C)cc(C)cc2C)CC1 | – | – | – | – | · | – | · | ·
